About 79,000 compounds went through this panel and 15% of them were active in at least one assay; those are over-represented in the sample as a whole. Calls of active or inactive are those of the source. Cut-off read from the data, not from the text of the source: active = growth inhibition above about 70%; inactive = the rest.
Key:
[1] = NCI Yeast Anticancer Drug Screen. Data for the rad52 strain (AID 147);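 note: 0% = growth of vehicle-treated control cultures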; details: S. cerevisiae rad52 mutant growth inhibition, hits give high values
Method in brief: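 Screen used a yeast mutant impaired in DNA repair. After compound exposure, growth was measured. Values reflect inhibition compared with vehicle-treated cells.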

[2] = NCI Yeast Anticancer Drug Screen. Data for the wt1 strain (AID 149);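 note: 0% = growth of vehicle-treated wt1 cultures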; details: S. cerevisiae wt1 strain (SPY 50644) growth inhibition, hits give high values
Method in brief: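 Vehicle-normalised growth inhibition; strain wt1; compound exposure.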

[3] = NCI Yeast Anticancer Drug Screen. Data for the rad50EPP+ strain (AID 151);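 note: 0% = growth of vehicle-treated control cultures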; details: S. cerevisiae rad50 mutant strain, hits give high values
Method in brief: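 Exposing the rad50EPP+ strain to each compound, growth was compared with vehicle-only cultures to give inhibition.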

[4] = NCI Yeast Anticancer Drug Screen. Data for the mgt1 strain (AID 153); details: S. cerevisiae mgt1 mutant growth inhibition, hits give high values
Method in brief: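 Genetically defined yeast (mgt1) treated with compound; inhibition of growth expressed against vehicle-treated controls.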

[5] = NCI Yeast Anticancer Drug Screen. Data for the rad50 strain (AID 155);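 note: 0% = growth of vehicle-only cultures of the same strain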; details: S. cerevisiae rad50 strain growth inhibition, hits give high values
Method in brief: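 A DNA repair-deficient yeast mutant serves as the test organism; compound-induced growth inhibition is calculated against vehicle-treated cells.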

[6] = NCI Yeast Anticancer Drug Screen. Data for the mec2-1 strain (AID 157); details: S. cerevisiae mec2-1 strain, hits give high values
Method in brief: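 Readout is yeast growth inhibition, normalised to vehicle-treated controls, in the mec2-1 strain exposed to compound.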

[7] = NCI Yeast Anticancer Drug Screen. Data for the rad14 strain (AID 159);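 note: 0% = growth of vehicle-treated control cultures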; details: S. cerevisiae rad14 strain growth inhibition, hits give high values
Method in brief: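 Vehicle-treated cultures served as the baseline for growth inhibition of a DNA repair-mutant yeast strain exposed to each compound.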

[8] = NCI Yeast Anticancer Drug Screen. Data for the sgs1 mgt1 strain (AID 161);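 note: 0% = growth of cultures given vehicle only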; details: S. cerevisiae sgs1 mgt1 strain, hits give high values
Method in brief: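 This yeast growth screen uses a strain with defined DNA-repair lesions; compound-treated growth is compared with vehicle-treated growth.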

[9] = NCI Yeast Anticancer Drug Screen. Data for the CLN2oe strain (AID 163);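 note: 0% = growth of vehicle-only control cultures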; details: S. cerevisiae CLN2oe strain, hits give high values
Method in brief: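 Values reflect how much compound exposure reduced yeast growth, referenced to vehicle-exposed cells. Assay organism is a strain with a defined genetic change affecting cell-cycle control.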

[10] = NCI Yeast Anticancer Drug Screen. Data for the cln2 rad14 strain (AID 165);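 note: 0% = growth equal to vehicle treated cultures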; details: S. cerevisiae cln2 rad14 strain, hits give high values
Method in brief: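 Relative to vehicle controls, growth inhibition of compound-treated cln2 rad14 yeast was recorded.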

[11] = NCI Yeast Anticancer Drug Screen. Data for the bub3 strain (AID 167); details: S. cerevisiae bub3 mutant strain, hits give high values
Method in brief: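 Inhibition values come from growth of compound-treated mutant yeast normalised to vehicle-treated controls.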

[12] = NCI Yeast Anticancer Drug Screen. Data for the wt2 strain (AID 169);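 note: 0% = growth of vehicle-treated yeast cultures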; details: S. cerevisiae wt2 strain growth inhibition, hits give high values
Method in brief: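 Values express reduction in yeast growth under compound treatment, referenced to vehicle-treated cells.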

[13] = NCI Yeast Anticancer Drug Screen. Data for the sgs1 strain (AID 173);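 note: 0% = growth of vehicle-only control cultures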; details: S. cerevisiae sgs1 mutant, hits give high values
Method in brief: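 Treat defined-mutant yeast with compound; measure growth; calculate inhibition relative to vehicle-treated cells.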

[14] = NCI Yeast Anticancer Drug Screen. Data for the mlh1 rad18 strain (AID 175); details: S. cerevisiae mlh1 rad18 strain growth inhibition, hits give high values
Method in brief: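 Test agents were incubated with a yeast strain of defined genotype (DNA damage repair defect). Inhibition of growth was derived by comparison with vehicle-exposed cultures.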

[15] = NCI Yeast Anticancer Drug Screen. Data for the rad18 strain (AID 177); details: S. cerevisiae rad18 mutant growth inhibition, hits give high values
Method in brief: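 A genetically defined yeast mutant impaired in DNA damage repair was treated with test compounds, then its growth was measured against cultures receiving vehicle alone.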

[16] = NCI Yeast Anticancer Drug Screen. Data for the mlh1 strain (AID 171);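 note: 0% = growth of vehicle-treated control cultures of the same strain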; details: S. cerevisiae mlh1 strain growth inhibition, hits give high values
Method in brief: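 Steps: expose the defined-mutant yeast strain to compound; expose a parallel culture to vehicle; measure growth; express compound effect as inhibition relative to the vehicle culture.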

[17] = at 5.0 µM (retest, dose inferred, filed as 0.5)
[18] = at 50.0 µM (retest, dose inferred, filed as 5.0)

Measured: growth inhibition

CCC(=O)Nc1ccc(N=NN(C)C)cc1
active: [1]; at 33.0 µM 87% | [1]; at 100.0 µM 99% | [2]; at 100.0 µM 99% | [3]; at 100.0 µM 99% | [5]; at 50.0 µM 90.7% | [5]; at 100.0 µM 98% | [6]; [18] 95% | [6]; at 50.0 µM 75.2% | [6]; at 100.0 µM 99% | [7]; at 100.0 µM 99% | [9]; at 100.0 µM 97% | [11]; at 100.0 µM 90% | [12]; at 33.0 µM 73% | [12]; at 100.0 µM 100% | [13]; at 100.0 µM 99% | [15]; at 100.0 µM 99%
inactive: [1]; at 1.2 µM -9% | [1]; at 3.7 µM -12% | [1]; at 11.0 µM -13% | [2]; at 1.2 µM -1% | [2]; at 3.7 µM 2% | [2]; at 11.0 µM 3% | [2]; at 33.0 µM 47% | [3]; at 1.2 µM -10% | [3]; at 3.7 µM -30% | [3]; at 11.0 µM -21% | [3]; at 33.0 µM 65% | [4]; at 1.2 µM -2% | [4]; at 3.7 µM -9% | [4]; at 11.0 µM -5% | [4]; at 33.0 µM -9% | [4]; at 100.0 µM 45% | [5]; at 1.2 µM -61% | [5]; at 3.7 µM -23% | [5]; [17] -146% | [5]; at 11.0 µM -20% | [5]; at 33.0 µM 24% | [5]; [18] 45% | [6]; at 1.2 µM -5% | [6]; at 3.7 µM -5% | [6]; [17] -49% | [6]; at 11.0 µM -5% | [6]; at 33.0 µM 17% | [7]; at 1.2 µM -3% | [7]; at 3.7 µM -7% | [7]; at 11.0 µM -1% | [7]; at 33.0 µM 23% | [8]; [17] -65% | [8]; [18] 37% | [8]; at 50.0 µM 69.9% | [9]; at 1.2 µM -11% | [9]; at 3.7 µM -9% | [9]; at 11.0 µM -11% | [9]; at 33.0 µM 21% | [10]; [17] -56% | [10]; [18] 55% | [10]; at 50.0 µM 48.2% | [11]; at 1.2 µM -9% | [11]; at 3.7 µM -8% | [11]; [17] -70% | [11]; at 11.0 µM -13% | [11]; at 33.0 µM -11% | [11]; [18] 34% | [11]; at 50.0 µM 0.3% | [12]; at 1.2 µM 0% | [12]; at 3.7 µM 2% | [12]; at 11.0 µM 6% | [13]; at 1.2 µM -13% | [13]; at 3.7 µM -8% | [13]; at 11.0 µM 2% | [13]; at 33.0 µM 46% | [14]; [17] -150% | [14]; [18] 9% | [14]; at 50.0 µM 50.2% | [15]; at 1.2 µM -8% | [15]; at 3.7 µM -10% | [15]; at 11.0 µM -9% | [15]; at 33.0 µM 69%

CCOC(=O)CC1(C)/C(=N\Nc2ccc([N+](=O)[O-])cc2[N+](=O)[O-])CCC2C1CCC1(C)C(C(C)CCCC(C)C)CCC21 (stereo unspecified)
inactive: [1]; at 1.2 µM 0% | [1]; at 3.7 µM 0% | [1]; at 11.0 µM 0% | [1]; at 33.0 µM 1% | [1]; at 100.0 µM -2% | [2]; at 1.2 µM 0% | [2]; at 3.7 µM -1% | [2]; at 11.0 µM -1% | [2]; at 33.0 µM -1% | [2]; at 100.0 µM -3% | [3]; at 1.2 µM -2% | [3]; at 3.7 µM -1% | [3]; at 11.0 µM -2% | [3]; at 33.0 µM -2% | [3]; at 100.0 µM 1% | [4]; at 1.2 µM -1% | [4]; at 3.7 µM -3% | [4]; at 11.0 µM -2% | [4]; at 33.0 µM -1% | [4]; at 100.0 µM -5% | [5]; at 1.2 µM 1% | [5]; at 3.7 µM 2% | [5]; at 11.0 µM 3% | [5]; at 33.0 µM 0% | [5]; at 50.0 µM -50.5% | [5]; at 100.0 µM -1% | [6]; at 1.2 µM -4% | [6]; at 3.7 µM -4% | [6]; [17] 10% | [6]; at 11.0 µM -5% | [6]; at 33.0 µM -1% | [6]; [18] 10% | [6]; at 50.0 µM -6.8% | [6]; at 100.0 µM -5% | [7]; at 1.2 µM 0% | [7]; at 3.7 µM -2% | [7]; at 11.0 µM -4% | [7]; at 33.0 µM -3% | [7]; at 100.0 µM -3% | [8]; [17] 6% | [8]; [18] 4% | [8]; at 50.0 µM -26.4% | [9]; at 1.2 µM -2% | [9]; at 3.7 µM -4% | [9]; at 11.0 µM 6% | [9]; at 33.0 µM -2% | [9]; at 100.0 µM -5% | [10]; [17] 7% | [10]; [18] -3% | [10]; at 50.0 µM -21.4% | [11]; at 1.2 µM -1% | [11]; at 3.7 µM -3% | [11]; [17] -10% | [11]; at 11.0 µM -5% | [11]; at 33.0 µM -3% | [11]; [18] -11% | [11]; at 50.0 µM -1.1% | [11]; at 100.0 µM -5% | [12]; at 1.2 µM 0% | [12]; at 3.7 µM 1% | [12]; at 11.0 µM 0% | [12]; at 33.0 µM -1% | [12]; at 100.0 µM -1% | [16]; at 1.2 µM -1% | [16]; at 3.7 µM -3% | [16]; at 11.0 µM -2% | [16]; at 33.0 µM -3% | [16]; at 100.0 µM -3% | [14]; [17] 4% | [14]; [18] 2% | [14]; at 50.0 µM 0.05% | [15]; at 1.2 µM -2% | [15]; at 3.7 µM -5% | [15]; at 11.0 µM -3% | [15]; at 33.0 µM -5% | [15]; at 100.0 µM -4%
active: [5]; [17] 92% | [5]; [18] 90%

From PubChem BioAssay (NCI)
